# Source: PubChem BioAssay (several laboratories)
# Most compounds without a hit are left out; they make up all but 1.4% or so of the library.
# ZTA DNA inh: blocks Epstein-Barr virus ZTA, an EBNA-1 counter-screen; hit rate 0.15% among 320,000; ZTA-DNA binding, fluorescence polarization; inhibition, % at 11 µM; in the data active = inhibition above about 33%
# LYPLA1 counter: blocks human lysophospholipase 1, a PME1 counter-screen. O75608. recombinant LYPLA1, FP-Rh probe fluorescence polarization. inhibition, % at 5.9 µM. hit rate 0.16% among 320,000. AID 2174;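 active = inhibition above the mean of all tested compounds plus 3 SD, set per campaign, cut at about 14% in these data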;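 note: inhibitors block serine hydrolase probe labeling of LYPLA1 so polarization falls; 0% = enzyme with DMSO and 100% = wells lacking LYPLA1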
# Target sequence (O75608 whole entry, looked up): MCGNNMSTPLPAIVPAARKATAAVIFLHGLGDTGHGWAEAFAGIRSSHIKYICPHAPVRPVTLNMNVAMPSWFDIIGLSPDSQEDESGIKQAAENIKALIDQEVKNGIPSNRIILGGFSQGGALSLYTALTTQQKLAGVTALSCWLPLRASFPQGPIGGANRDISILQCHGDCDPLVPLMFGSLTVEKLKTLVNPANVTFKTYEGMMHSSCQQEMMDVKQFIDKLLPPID
# EBNA-1 inhibitor: blocks EBNA-1 binding to DNA; EBNA-1 DNA binding, fluorescence polarization; hit rate 0.34% among 300,000; inhibition, % at 14.8 µM; in the data active = inhibition above about 28%
# LYPLA2 inh: LYPLA2 (human) inhibition in PME1 counter-screen | O95372 | recombinant LYPLA2, FP-Rh probe fluorescence polarization | inhibition, % at 5.9 µM | hit rate 0.38% among 320,000;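 active = inhibition above the screen-wide mean plus 3 SD, limit set per campaign, cut at about 26% in these data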;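 note: 0% = LYPLA2 with DMSO and 100% = wells lacking LYPLA2 enzyme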
# Target sequence (O95372 whole entry, looked up): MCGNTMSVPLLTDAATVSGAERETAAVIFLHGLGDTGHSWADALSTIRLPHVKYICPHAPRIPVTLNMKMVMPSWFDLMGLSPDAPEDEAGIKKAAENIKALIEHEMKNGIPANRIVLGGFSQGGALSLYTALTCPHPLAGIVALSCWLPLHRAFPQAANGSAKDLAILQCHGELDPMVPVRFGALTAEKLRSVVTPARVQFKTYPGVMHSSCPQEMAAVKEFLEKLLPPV
# LANA-H2B inh: blocks KSHV LANA binding to histone H2A/H2B; AID 2629; cell-free LANA-H2A/H2B peptide, fluorescence polarization; hit rate 0.6% among 320,000; Q9QR71; inhibition, % (test concentration not listed); in the data active = inhibition mostly above about 10%, no sharp cut-off; inactive = mostly below about 6.7%
# * hit, by the source's call; . = no result given; + = active, no number; ! = not active in a repeat.
SMILES,ZTA DNA inh,LYPLA1 counter,EBNA-1 inhibitor,LYPLA2 inh,LANA-H2B inh
Cc1cccc(NC(=O)CSc2nc3ccc(NC(=O)CSc4nnnn4-c4ccccc4)cc3s2)c1C,9.5,-13.9,6.8,-24.0,-3.3
Cc1nonc1OCCNCCNc1ccccc1[N+](=O)[O-],1.8,2.4,4.1,2.8,23.8*
COc1cc(CNc2ccc(N3CCCC3)cc2)ccc1OCc1ccccc1F,79.2*,-1.2,65.1*,9.2,5.1
CC(C(=O)Nc1ccc([N+](=O)[O-])cc1)N1CCN(C/C=C/c2ccccc2)CC1 (stereo unspecified),-26.8,-1.1,1.9,31.0*,-5.3
Cc1ccc(S(=O)(=O)NC(=O)Nc2ccc(N(C)C)cc2)cc1,+,1.9,+,3.2,1.7
CCN(CC)C1=C(Cl)C(=O)C(Cl)C12OCCO2 (stereo unspecified),-8.6,-1.6,-10.7,5.2,12.4*
CCN(CC)C(=O)c1ccc(Oc2ccc([N+](=O)[O-])cc2Cl)cc1,-11.5,2.3,2.5,6.8,-2.0
CC(C)OCCCNc1ncnc2c1cnn2-c1ccccc1,-8.6,1.5,2.1,8.8,-2.8
Cc1ccc2nccc(C(=O)N3CCCC(Nc4ccc(F)cc4)C3)c2c1 (stereo unspecified),-8.8,4.2,-5.0,-0.7,3.1
Cc1c(N=Cc2ccc(Cl)o2)c(=O)n(-c2ccccc2)n1C,-3.6,1.1,5.6,0.4,22.9*
CCN(C(=O)CCS(=O)(=O)c1ccc2c(c1)oc(=O)n2C)c1ccc(OC)cc1,-3.7,3.7,-10.9,4.7,-4.7
O=C(OCCN1C(=O)c2cccc3c(N4CCOCC4)ccc(c23)C1=O)c1cccc(Cl)c1,10.4,-6.3,10.1,-6.8,36.8*
Cc1ccc(C)n1-c1cccc(C(=O)O)c1,77.5*,-3.3,26.7,0.8,6.2
CC[C@@]1(O)C(=O)OCc2c1cc1n(c2=O)Cc2cc3c(CN(C)C)c(O)ccc3nc2-1,7.6,0.2,-4.6,6.0,68.2*
CN(c1ccccc1)S(=O)(=O)c1ccc(C(=O)NCC(c2ccco2)N2CCCCC2)cc1 (stereo unspecified),0.4,-2.2,.,0.5,38.6*
O=C(OCCN1C(=O)c2cccc3c(N4CCOCC4)ccc(c23)C1=O)c1ccccc1Cl,-5.8,-6.6,-15.0,-9.6,27.4*
O=C1C(=Cc2cccn2-c2ccccc2)C(=O)c2ccccc21,5.8,5.6,-3.8,14.3,127.0*
Cc1oc2c(C)c3oc(=O)c(CCC(=O)NCCN4CCOCC4)c(C)c3cc2c1C,-9.6,0.2,8.7,1.4,13.6*
COCCNC(=O)CN1C(=O)/C(=C/c2ccccc2)Oc2ccc(C(C)(C)C)cc21,3.8,-10.3,-1.3,-5.5,-0.1
O=C(O)c1cccc(NC(=O)c2ccccc2NC(=O)c2ccccc2F)c1,-2.0,0.2,-1.5,-2.9,16.7*
COc1ccc(CCNC(=O)c2ccc(CS(=O)(=O)c3ccc(Cl)cc3)o2)cc1OC,-2.4,-0.8,-9.6,4.2,26.9*
CO[C@H]1/C=C/O[C@@]2(C)Oc3c(C)c(O)c4c(O)c(c(C=NN5CCN(C)CC5)c(O)c4c3C2=O)NC(=O)/C(C)=C\C=C\[C@H](C)[C@H](O)[C@@H](C)[C@@H](O)[C@@H](C)[C@H](OC(C)=O)[C@@H]1C,1.7,2.7,-0.8,-2.3,1.4
Cn1c(N)c(C(=O)COC(=O)/C=C/c2ccc(Cl)cc2)c(=O)n(C)c1=O,-0.3,-3.7,.,1.9,91.9*
CSc1ncccc1C(=O)Nc1nnc(C2CC2)s1,1.8,-2.0,2.5,3.2,-6.6
Cc1ccc(N2CC(C(=O)NCc3n[nH]c(=O)c4ccccc34)CC2=O)cc1 (stereo unspecified),-0.3,0.1,-15.4,0.4,-1.6
SMILES,ZTA DNA inh,LYPLA1 counter,EBNA-1 inhibitor,LYPLA2 inh,LANA-H2B inh
O=C(NCc1cccc(C(F)(F)F)c1)C1CCCN(c2ncccn2)C1 (stereo unspecified),-15.4,-4.6,-8.5,-3.1,130.8*
C[C@H](CO)N1C[C@H](C)[C@@H](CN(C)C(=O)Nc2ccc(C(F)(F)F)cc2)Oc2ccc(NC(=O)Nc3ccccc3)cc2C1=O,.,.,.,.,143.2*
CC1(C)O[C@@H]2C[C@H]3[C@@H]4C[C@H](F)C5=CC(=O)C=C[C@]5(C)[C@@]4(F)[C@@H](O)C[C@]3(C)[C@]2(C(=O)CO)O1,4.8,-0.6,6.0,0.8,34.3*!
CCCCn1c(N)c(N(CCC(C)C)C(=O)CCCc2nc3ccccc3s2)c(=O)[nH]c1=O,6.1,-1.7,-0.4,-4.9,4.3
CN(CCNC(=O)c1ccc(CS(=O)(=O)c2ccc(Br)cc2)o1)CCc1ccccc1,0.0,0.8,11.5,-2.1,18.9*
O=C(Nc1ccc(S(=O)(=O)NCC2CCCO2)cc1)C1CC(=O)N(c2ccccc2)C1 (stereo unspecified),0.8,2.6,-6.6,2.7,-2.7
COc1ccc(N2CCN(C(=O)CSc3nnc(CNc4ccccc4)o3)CC2)cc1,2.1,12.2,-3.8,16.5,7.6
COc1cc(CNc2ccc(N3CCCC3)cc2)ccc1OCc1ccccc1,75.8*,2.1,74.5*,4.8,-0.2
COc1ccc(CNC(=O)C2CCN(C(=O)N(C)C)CC2)c(OC)c1,5.7,1.1,-5.5,2.4,-1.1
Cc1ccccc1CS(=O)(=O)Cc1ccc(C(=O)NCCc2ccccc2)o1,4.6,-0.8,-5.2,2.5,14.8*
O=C(CSc1nncs1)Nc1ccc(N2CCCCC2)cc1,4.9,-1.4,.,-0.6,3.5
C/C(=N/NC(=O)c1cc(-c2cccc([N+](=O)[O-])c2)n[nH]1)c1cccc(O)c1,25.9,-7.9,22.6,-18.1,14.8*
Cc1cc(S(=O)(=O)N2CCCC(N3CCOCC3)C2)c(C)cc1Cl (stereo unspecified),8.2,1.6,-6.8,0.6,1.7
CCC(C)NCCOCCOc1ccc(Cl)c2ccccc12 (stereo unspecified),-22.1,-1.4,-8.7,1.1,12.1*
NC(=O)c1ccc(Oc2ccc3ccc(=O)oc3c2)c([N+](=O)[O-])c1,-0.1,6.6,10.6,38.2*,-5.8
COC(=O)c1ccc(C(=O)OC)c(NC(=S)N2CCN(c3ccccn3)CC2)c1,-10.5,0.8,0.8,1.5,0.2
Cc1ccc2nc(NCC(N)=O)nc(-c3ccccc3)c2c1,-5.1,0.7,-9.8,4.5,1.4
Cc1ccccc1OCC(=O)NCCNC(=O)c1ccccn1,5.7,-1.4,-2.1,0.8,-6.3
COc1cc(OC)cc(C(=O)NC(C(=O)Nc2ccc3c(c2)OCO3)C(C)C)c1 (stereo unspecified),11.1,-1.3,.,-1.3,10.7*
CO[C@H]1C=CO[C@@]2(C)Oc3c(C)c(O)c4c(O)c(c(C=NN5CCN(C)CC5)c(O)c4c3C2=O)NC(=O)C(C)=CC=C[C@H](C)[C@H](O)[C@@H](C)[C@@H](O)[C@@H](C)[C@H](OC(C)=O)[C@@H]1C,10.1,-1.7,6.5,3.8,48.8*!
CC(C)CN1CCN(Cc2ccc(CN3CCCCC3)s2)CC1CCO (stereo unspecified),-5.6,0.3,2.8,-1.4,41.4*
Cc1nc(C(=O)NC2CCCCC2)sc1C1(C)CC(c2cccnc2)=NO1 (stereo unspecified),-0.2,-2.6,-1.6,26.2*,3.7
Oc1ccc2ccccc2c1C=Nc1ccc(Cl)cn1,0.9,-1.1,15.6,-0.2,3.0
O=C(CSc1nc(CCC2CCCC2)nc2ccccc12)NCc1ccc2c(c1)OCO2,-16.7,-3.0,4.2,0.0,14.8*
CCOCCCNC(=O)C(NC(=O)c1ccccn1)c1ccc(C)cc1 (stereo unspecified),3.1,-1.5,-4.9,-5.5,12.2*
SMILES,ZTA DNA inh,LYPLA1 counter,EBNA-1 inhibitor,LYPLA2 inh,LANA-H2B inh
COc1cccc(-c2c(C(=O)N/N=C(\C)c3ccco3)nnn2-c2nonc2N)c1,-13.0,2.8,-3.7,3.6,7.2
O=C(CC1CC2CCC1C2)NC1CCCCCCC1 (stereo unspecified),-2.3,-2.1,-1.1,0.4,-0.3
O=C(CSc1nc2c(c(=O)n1-c1ccc(Cl)cc1)SCC2)Nc1nccs1,9.0,-2.9,-1.0,-3.5,0.3
O=C(CCCCCNc1nc(=S)[nH]c2ccccc12)NCCc1c[nH]c2ccccc12,16.4,0.7,15.0,8.0,1.4
Cc1ccc(Sc2ncccc2N)cc1,-14.6,3.3,-14.4,1.6,37.4*
O=C(C1CCN(S(=O)(=O)c2cccnc2)CC1)N1CCN(c2ccccc2Cl)CC1,-8.3,3.3,2.2,7.5,6.0
CCOc1ccc(C(=O)NC(C)C2COc3ccccc3O2)cc1 (stereo unspecified),-5.5,-0.6,-8.0,3.3,35.7*
C[C@]12CCC(=O)C[C@@H]1CC[C@@H]1[C@@H]2CC[C@]2(C)[C@@H](C(=O)COC(=O)CCC(=O)O)CC[C@@H]12,13.7,-2.1,1.4,-4.3,-4.0
